# EPAC1 antag – EPAC1 (human) antagonism. AID 720709. O95398. 0.14% of 360,000 active. EPAC1 GEF assay, Rap1b-BODIPY-GDP exchange fluorescence. Potency, µM (doses to about 115 µM), inactives show top-dose activity change, negative = inhibition, usual class: inhibitors;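 further: plate controls were vehicle for no effect and positive control for full effect; nearly all actives have a fitted effect of over 50% in size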
# EPAC2 antagonist – antagonists of human EPAC2 | Q8WZA2 | EPAC2 GEF exchange of Rap1B-BODIPY-GDP, fluorescence | 0.18% of 360,000 active | Potency, µM (top dose mostly 114 µM), without a hit: at the highest dose activity, negative = inhibition, usual class: inhibitors | AID 720708; further: on the % scale 0 is the no-effect control and ±100 the full control effect; nearly all actives have a fitted effect of over 45% in size
# Target sequence (Q8WZA2 whole entry, looked up): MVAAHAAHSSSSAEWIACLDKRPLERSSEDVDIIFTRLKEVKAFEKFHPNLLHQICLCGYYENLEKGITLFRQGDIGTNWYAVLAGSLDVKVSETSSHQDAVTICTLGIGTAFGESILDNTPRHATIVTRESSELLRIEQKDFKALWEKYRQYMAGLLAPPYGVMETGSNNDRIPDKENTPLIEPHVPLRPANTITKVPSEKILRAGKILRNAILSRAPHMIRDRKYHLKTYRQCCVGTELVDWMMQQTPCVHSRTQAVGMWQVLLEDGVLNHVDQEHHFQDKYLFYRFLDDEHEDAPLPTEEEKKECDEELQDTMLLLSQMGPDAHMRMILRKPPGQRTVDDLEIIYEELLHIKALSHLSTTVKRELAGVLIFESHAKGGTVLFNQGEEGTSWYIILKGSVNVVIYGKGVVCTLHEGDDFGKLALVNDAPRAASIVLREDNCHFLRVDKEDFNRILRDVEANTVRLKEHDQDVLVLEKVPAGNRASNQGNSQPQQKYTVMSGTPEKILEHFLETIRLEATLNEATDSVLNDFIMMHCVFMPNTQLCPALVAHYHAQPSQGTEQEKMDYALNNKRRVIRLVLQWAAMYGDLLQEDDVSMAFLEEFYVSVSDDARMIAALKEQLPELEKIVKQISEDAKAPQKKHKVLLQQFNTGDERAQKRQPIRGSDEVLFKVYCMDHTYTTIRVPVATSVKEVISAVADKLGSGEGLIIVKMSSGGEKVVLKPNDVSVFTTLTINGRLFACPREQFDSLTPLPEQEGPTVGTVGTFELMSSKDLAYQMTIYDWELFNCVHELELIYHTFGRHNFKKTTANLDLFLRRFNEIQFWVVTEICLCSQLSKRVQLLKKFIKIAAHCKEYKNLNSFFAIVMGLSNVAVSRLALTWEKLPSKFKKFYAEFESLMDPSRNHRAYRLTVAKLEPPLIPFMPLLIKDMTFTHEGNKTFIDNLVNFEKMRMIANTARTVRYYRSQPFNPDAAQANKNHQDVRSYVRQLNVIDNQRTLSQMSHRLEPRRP
# USP1 inh – inhibitors of human USP1/UAF1 deubiquitinase. O94782. recombinant USP1/UAF1, Ub-Rhodamine cleavage fluorescence. Potency, µM (top dose mostly 57.1 µM), inactives show top-dose activity change, negative = inhibition, usual class: inhibitors. 0.23% of 390,000 active. AID 743255; further: on the % scale 0 is the no-effect control and ±100 the full control effect; nearly all actives have a fitted effect of over 60% in size
#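 USP1/UAF1 complex (1 nM) preincubated 15 min at room temperature with compound, then Ub-Rho substrate (150 nM final) added. Kinetic fluorescence at 480/540 nm over 6 reads at 60 s intervals; 50 mM HEPES pH 7.8, 0.5 mM EDTA, 0.1 mg/ml BSA, 1 mM TCEP, 0.01% Tween-20.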
# EPAC1 ag – agonists of human EPAC1; O95398; Potency, µM (series often up to 154 µM), without a hit: top-dose activation, usual class: activators; EPAC1 agonist qHTS, biochemical assay; response scale: 100% = response to 6.5 mM cAMP; 0.073% of 360,000 active; further: nearly all actives have a fitted effect of over 60% in size
#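 Normalized to 6.5 mM cAMP, activity reflects EPAC1-catalysed release of BODIPY-GDP from Rap1B, followed kinetically over 30 min at 480 nm excitation, 540 nm emission. Reaction contained 100 nM EPAC1, 250 nM Rap1B-BODIPY-GDP, 50 uM GDP.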
# EPAC2 ag – EPAC2 (human) agonism | Q8WZA2 | EPAC2 activation, biochemical qHTS; response scale: 100% = 6.5 mM cAMP response | Potency, µM (titrated, usually from 154 µM), for inactives: at the top dose activation, hits mostly activators | 0.079% of 360,000 active; further: nearly all actives have a fitted effect of over 50% in size
#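 EPAC2 (100 nM) mixed with Rap1B loaded with BODIPY-GDP (250 nM) plus 50 uM unlabeled GDP; compounds pinned in, 5 min RT, then read every 5 min for 30 min (ex 480, em 540 nm). Normalized to cAMP control.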
# An asterisk follows results filed as active; ? = inconclusive; · = no result given. This is a sample that favours compounds with a hit; in the whole collection about 0.49% have one here. The call rests on the fitted dose curve; in most records, active means well fitted curve in the direction sought with a large enough effect; inconclusive means small, poorly fitted or top-dose-only effect, or another doubt; inactive means no such curve, though single readings can be large; an effect the other way counts as inactive or inconclusive. Potency means the concentration at half of the fitted maximal effect.
SMILES,EPAC1 antag,EPAC2 antagonist,USP1 inh,EPAC1 ag,EPAC2 ag
CC(C)(C)c1csc(NC(=O)Nc2ccccc2)n1,?,-17%,-13%,7%,22%
COc1cc(/C=C/c2nc3ccccc3c(=O)n2-c2ccc(Br)c(C)c2)ccc1O,·,·,-13%,·,·
O=C(O)CC1OCC=C2CN3CCC45c6ccccc6NC4C1C2CC35 (stereo not drawn),5%,2%,7%,2%,4%
COC(=O)c1cn(C(=O)c2cccc3ccccc23)c2ccccc12,-6%,8.9µM*,-16%,9%,14%
O=C1NC(=O)N(Cc2ccc(F)cc2)C(=O)/C1=C\c1ccc([N+](=O)[O-])s1,20µM*,0%,28µM*,-9%,-4%
O=C(c1cc(-c2ccc(Cl)cc2)n(-c2ccc(Cl)cc2Cl)n1)N1CCOCC1,-4%,-17%,-9%,8%,10µM*
CC1(C)c2[nH]c3ccccc3c2C[C@H]2C(=O)N(Cc3ccccc3F)C(=O)N21,-22%,?,·,-4%,12%
C[C@H]1COC(=O)[C@H](Cc2ccc(F)cc2)CC/C=C/C[C@@H](CC(=O)N(CCO)Cc2ccccc2)C(=O)N1,-5%,-5%,?,-11%,3%
COC(=O)[C@@]1(C#N)[C@@H]2C=CC(C(C)=O)=CN2[C@@H](C(N)=O)[C@@H]1c1ccc(F)cc1,0%,30%,28µM*,7%,?
N#CC(C#N)=NNc1ccc(S(N)(=O)=O)cc1,56µM*,-28%,-28%,0%,-1%
COc1cccc(N2C(=O)NC(=O)/C(=C/c3ccc([N+](=O)[O-])s3)C2=O)c1,?,-23%,?,2%,4%
CC(C)CCOP(=O)(c1ccc(N(C)C)cc1)C(O)c1ccc(Cl)cc1Cl (stereo not drawn),-23%,35µM*,-7%,2%,5%
Cc1nc(-c2cccc(NC(=O)c3ccc(Cl)c(S(=O)(=O)N4CCCC4)c3)c2)cs1,10%,29%,?,-17%,14%
N#Cc1cc2c(nc1SCC(=O)Nc1ccc(C(F)(F)F)cc1)C1CCN2CC1,·,·,-3%,·,·
COc1ccccc1N1C(=O)NC(=O)/C(=C/c2ccc([N+](=O)[O-])s2)C1=O,?,-1%,32µM*,2%,5%
O=C1NC(=S)N(c2ccccc2)C(=O)/C1=C/c1ccco1,20µM*,-25%,?,21%,4%
C[N+](C)(C)CCCCCCCCCC[N+](C)(C)C,-9%,0%,?,-13%,1%
O=C1NC(=O)N(Cc2ccc(F)cc2)C(=O)/C1=C\c1ccc(N2CCCC2)cc1,-21%,6%,0%,6%,10%
FC(F)(F)c1cccc(CC2CN(Cc3ccccc3)Cc3ccccc3N2c2cc(Cl)cc(Cl)c2)c1 (stereo not drawn),12%,3%,-16%,-3%,-3%
Cc1cc(/C=C2\C(=O)NC(=O)N(c3ccc(Cl)cc3)C2=O)c(C)n1-c1sc2c(c1C#N)CCCC2,50µM*,-10%,?,-9%,-11%
Cc1ccc(/C=C2\C(=O)NC(=S)N(c3ccccc3F)C2=O)s1,?,-1%,-15%,2%,-10%
CC(OC(=O)COc1ccc(Nc2ccccc2)cc1)C(=O)N(C)c1ccccc1 (stereo not drawn),-27%,?,-6%,-39%,8%
O=C1NC(=O)N(c2ccccc2F)C(=O)/C1=C/c1ccc(Sc2nc3ccccc3[nH]2)o1,25µM*,-1%,-16%,14%,-1%
COc1ccc(N2C(=O)NC(=O)/C(=C\c3ccc([N+](=O)[O-])s3)C2=O)cc1,?,-4%,16µM*,-5%,-18%
CC[C@H](C)/C=C(C)/C=C/C1=CC2=C(Cl)C(=O)[C@](C)(OC(C)=O)C(=O)C2=CO1,?,8.9µM*,25µM*,12%,10%
CC[C@@]1(C(=O)OC)N[C@H](CN(C)C(=O)Nc2ccc(OC)cc2)[C@@H]2C(=O)N(Cc3ccccc3)C(=O)[C@@H]21,-1%,-2%,-12%,4%,?
CCn1nc(/C=C/c2ccccc2)nc2c(=O)n(C)c(=O)nc1-2,?,?,1.1µM*,0%,29%

# Screening data from PubChem BioAssay.
